A selection: hits, their analogues and other compounds. The true share with any hit is near 2.4%.
INS-1E GSIS act = GLuc luminescence reporter in INS-1E cells, primary screen for activators of glucose-dependent secretion of insulin; INS-1E GLuc reporter insulin secretion, 2-3 h; 0.61% of 370,000 active; AID 743287; activation, % at 16.6 µM;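 active means lowest replicate activation of at least 40%, so every replicate reaches that level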
Dyrk1A ADPGlo = inhibitors of rat Dyrk1A kinase; Q63470; ADP-Glo luminescence, NFATc1 peptide; inhibition, % at 12.5 µM; 0.43% of 310,000 active; AID 504441
miR-122 sensor = inhibitors of miR-122 in Huh7 cells. AID 602342. Huh7 miR-122 Renilla luciferase sensor, 48 h; neutral wells = 0, positive control = 100. activation (reporter increase), % at 12.5 µM. 0.3% of 340,000 active;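 active means mean replicate activation score at least 90 and every replicate individually at or above 90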;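 further: higher luciferase means less miR-122 activity so hits act as miR-122 inhibitors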
MITF TRPM1 HTS = MITF TRPM1 promoter activation in melanoma cells | 0.75% of 300,000 active | activation, % at 12.5 µM | AID 588334 | SK-MEL-5 TRPM1-promoter luciferase, 24 h; % of positive control, neutral wells = 0;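 active means mean activation of at least 80% with every replicate also reaching 80%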
Wnt act = activators of Wnt/beta-catenin signaling | AID 743398 | 1.2% of 300,000 active | Wnt/beta-catenin reporter cell assay, activator, plate reader | activation, % at 9.35 µM; in the data active means activation above about 30%, passing the limit was not always enough
NSD2 inh = blocks human histone methyltransferase NSD2; O96028; NSD2 peptide methylation, AlphaScreen, 120 min; inhibition, % at 12.5 µM; 0.54% of 310,000 active; AID 743445
Target sequence (O96028 whole entry, looked up): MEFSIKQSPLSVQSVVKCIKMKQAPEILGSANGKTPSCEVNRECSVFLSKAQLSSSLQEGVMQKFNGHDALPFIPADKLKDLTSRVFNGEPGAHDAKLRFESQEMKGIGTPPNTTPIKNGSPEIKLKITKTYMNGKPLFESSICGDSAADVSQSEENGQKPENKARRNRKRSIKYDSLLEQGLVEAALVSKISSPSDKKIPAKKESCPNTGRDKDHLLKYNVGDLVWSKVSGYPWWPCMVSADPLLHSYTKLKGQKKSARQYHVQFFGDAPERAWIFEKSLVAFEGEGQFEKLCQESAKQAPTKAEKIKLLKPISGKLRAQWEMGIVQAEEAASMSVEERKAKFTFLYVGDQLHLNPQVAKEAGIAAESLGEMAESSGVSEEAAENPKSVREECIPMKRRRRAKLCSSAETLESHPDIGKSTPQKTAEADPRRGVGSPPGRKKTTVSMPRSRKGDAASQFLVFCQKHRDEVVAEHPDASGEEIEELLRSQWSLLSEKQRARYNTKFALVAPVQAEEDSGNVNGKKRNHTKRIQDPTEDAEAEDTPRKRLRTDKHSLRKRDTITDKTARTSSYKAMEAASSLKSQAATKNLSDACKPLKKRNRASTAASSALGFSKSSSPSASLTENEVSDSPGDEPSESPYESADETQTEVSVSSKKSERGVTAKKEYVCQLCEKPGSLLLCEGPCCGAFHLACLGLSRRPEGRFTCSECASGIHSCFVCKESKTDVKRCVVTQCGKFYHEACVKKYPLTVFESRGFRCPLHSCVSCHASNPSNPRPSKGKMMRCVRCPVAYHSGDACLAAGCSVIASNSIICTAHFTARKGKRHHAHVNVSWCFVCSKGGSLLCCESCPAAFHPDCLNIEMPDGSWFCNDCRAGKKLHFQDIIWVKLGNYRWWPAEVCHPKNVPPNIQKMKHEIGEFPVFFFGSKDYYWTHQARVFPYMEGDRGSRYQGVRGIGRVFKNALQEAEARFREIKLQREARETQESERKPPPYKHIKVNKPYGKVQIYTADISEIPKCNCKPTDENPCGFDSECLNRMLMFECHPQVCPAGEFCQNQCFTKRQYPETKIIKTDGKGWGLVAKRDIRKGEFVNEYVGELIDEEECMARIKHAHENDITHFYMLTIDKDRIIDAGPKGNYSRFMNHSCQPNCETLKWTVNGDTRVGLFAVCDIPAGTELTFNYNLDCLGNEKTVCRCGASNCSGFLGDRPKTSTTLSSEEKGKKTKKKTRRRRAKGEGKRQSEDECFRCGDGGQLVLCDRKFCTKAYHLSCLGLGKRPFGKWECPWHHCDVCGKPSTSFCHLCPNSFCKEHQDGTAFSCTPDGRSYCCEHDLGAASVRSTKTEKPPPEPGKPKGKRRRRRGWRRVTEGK
Dyrk1A artifact = ADP-Glo luciferase interference, Dyrk1A counter-screen | shares compounds with Dyrk1A ADPGlo | 1,300 tested, under 10 active | AC50, µM (series often up to 12 µM) | ADP-Glo luciferase artifact assay, no Dyrk1A, luminescence | AID 588348;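 active means fitted half-maximal dose AC50 no more than ten times the top valid tested dose, with luminescence dropping as dose rises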
miR-27b qPCR = miR-27b effect in Huh7 as miR-122 inhibitor selectivity check; relative miR-27b level (unnormalised ratio), ratio at 35 µM; Huh7 miR-27b levels, qRT-PCR, 48 h; 35 tested, under 10 active; shares compounds with miR-122 sensor;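 active means compounds lowering miR-27b whose fitted half-maximal dose is at most twice their top tested dose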
Alpha artifact = AlphaScreen assay artifact in NSD2 counter-screen; shares compounds with NSD2 inh; 9.4% of 1,500 active; AlphaScreen artifact counterscreen, preloaded methylated H4 peptide; AID 1053174; AC35, µM (doses to about 10 µM); call rule not given here
A number is an active result; – = inactive; · = no result shown; ! = not confirmed by another sample. Unless noted, no stated cut-off is given here; in the data, active means inhibition above about 50%; inactive means the rest.

SMILES | INS-1E GSIS act | Dyrk1A ADPGlo | miR-122 sensor | MITF TRPM1 HTS | Wnt act | NSD2 inh | others
NC(=O)c1cn(C2OC(CO)C(O)C2O)c2ncnc(N)c12 (configuration not stated) | – | 88! | – | – | – | – | Dyrk1A artifact=–
CCOc1cc(/C=C2\C(=O)NC(=O)N(CCc3ccc(F)cc3)C2=O)ccc1O | – | · | – | – | – | 53 | Alpha artifact=–
COC(=O)[C@H]1[C@H](CO)[C@H]2Cn3c(ccc(C4=CCCC4)c3=O)[C@@H]1N2Cc1ccccn1 | – | · | · | · | · | ·
CCCN1[C@@H]2Cn3c(ccc(-c4ccc(OC)cc4)c3=O)[C@H]1[C@@H](C(=O)OC)[C@@H]2CO | – | · | – | · | · | ·
COc1cc2c(cc1O)CC1c3c(cc(O)c(OC)c3-2)CCN1C (configuration not stated) | – | 70 | – | – | – | · | Dyrk1A artifact=–
NC(=O)c1c(Br)n(C2OC(CO)C(O)C2O)c2ncnc(N)c12 (configuration not stated) | – | 65 | – | · | – | – | Dyrk1A artifact=–
C/C=C/c1ccc([C@H]2[C@@H](CO)N3CCCCN(C(=O)Cc4ccncc4)C[C@@H]23)cc1 | – | · | – | · | · | ·
N#Cc1c(Br)n(C2OC(CO)C(O)C2O)c2ncnc(N)c12 (configuration not stated) | – | 75 | – | · | – | – | Dyrk1A artifact=–
O=C(O)CC1OCC=C2CN3CCC45C6=CC(=O)C(=O)C([N+](=O)[O-])=C6NC4C1C2CC35 (configuration not stated) | · | 56 | – | – | · | – | Dyrk1A artifact=–
CCN1[C@@H]2Cn3c(ccc(-c4cccc(C(=O)N(C)C)c4)c3=O)[C@H]1[C@@H](C(=O)OC)[C@@H]2CO | – | · | – | · | · | ·
N#Cc1cn(C2OC(CO)C(O)C2O)c2ncnc(N)c12 (configuration not stated) | – | – | – | · | – | –
CC(=O)N(C)C1=Nc2ccc(Cl)cc2C(c2ccccc2)=[N+]([O-])C1 | – | · | – | – | – | 54 | Alpha artifact=–
COC(=O)[C@@H]1[C@@H](CO)[C@@H]2Cn3c(ccc(-c4cccc(OC)c4)c3=O)[C@H]1N2C(=O)c1cnccn1 | – | · | – | · | · | ·
Cc1cc(/C=C2\C(=O)NC(=O)N(Cc3ccccc3Cl)C2=O)c(C)n1-c1ccc(C(=O)O)cc1 | – | – | · | – | – | 58 | Alpha artifact=–
CC=Cc1ccc2n(c1=O)C[C@@H]1[C@@H](CO)[C@H](C(=O)O)[C@H]2N1S(=O)(=O)c1ccccc1C (mixture of isomers) | – | · | – | · | · | ·
O=C(O)[C@@H]1[C@@H](CO)[C@@H]2Cn3c(ccc(C4=CCCC4)c3=O)[C@H]1N2C(=O)Cc1ccccn1 | – | · | – | · | · | ·
CCNCCNc1ccc([N+](=O)[O-])c2cccnc12 | · | – | – | · | – | 100 | Alpha artifact=–
O=C1CN=C(c2ccccc2)c2cc(Cl)ccc2N1 | – | – | – | – | – | ·
Cc1cc(/C=C2\C(=O)NC(=O)N(Cc3ccccc3)C2=O)c(C)n1-c1ccc(Cl)c(C(=O)O)c1 | – | – | · | – | – | 137 | Alpha artifact=–
Clc1ccccc1NC1=NCCCS1 | – | – | – | – | – | –
CC(=O)NC1=C(N2CC2C)C(=O)C(NC(C)=O)=C(N2CC2C)C1=O (configuration not stated) | – | · | – | – | – | 115 | Alpha artifact=–
Cc1nc2c(=O)n(C)c(=O)nc-2n(C)n1 | · | 76 | – | – | · | · | Dyrk1A artifact=–
O=C(CN1CCOCC1)Nc1ccc(Br)cc1C(=O)c1ccccc1 | – | – | 100 | – | · | – | miR-27b qPCR=–
COC(=O)[C@H]1[C@H](CO)[C@H]2Cn3c(ccc(-c4ccccc4)c3=O)[C@@H]1N2C(=O)c1ccccc1F | – | · | – | · | · | ·
O=C(O)[C@H]1[C@H](CO)[C@H]2Cn3c(ccc(-c4ccccc4)c3=O)[C@@H]1N2CC1CCCCC1 | – | · | – | · | · | ·
